Test results reported in PubChem BioAssay AID1429 (The Scripps Research Institute Molecular Screening Center, 2008).
The list shows a part of the results. Active and inactive are the calls of the source.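 How the source made its calls: active means inhibition above the hit threshold that was computed for the earlier primary screen (cut at about 30% in these data); inactive means the rest.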

The compounds below were run against Sphingosine 1-phosphate receptor 3 (Homo sapiens) (UniProt Q99500) (assay: S1P3 receptor antagonists, retest, confirmation, cell-based (AID 1429;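 further: 0% = S1P-stimulated wells and 100% = unstimulated DMSO-only wells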)). Conditions: CHO S1P3 NFAT-BLA reporter, FRET, antagonist mode; at 4.98 µM; active compounds read high.
Chain of Sphingosine 1-phosphate receptor 3 (Homo sapiens) (Q99500 whole entry, looked up): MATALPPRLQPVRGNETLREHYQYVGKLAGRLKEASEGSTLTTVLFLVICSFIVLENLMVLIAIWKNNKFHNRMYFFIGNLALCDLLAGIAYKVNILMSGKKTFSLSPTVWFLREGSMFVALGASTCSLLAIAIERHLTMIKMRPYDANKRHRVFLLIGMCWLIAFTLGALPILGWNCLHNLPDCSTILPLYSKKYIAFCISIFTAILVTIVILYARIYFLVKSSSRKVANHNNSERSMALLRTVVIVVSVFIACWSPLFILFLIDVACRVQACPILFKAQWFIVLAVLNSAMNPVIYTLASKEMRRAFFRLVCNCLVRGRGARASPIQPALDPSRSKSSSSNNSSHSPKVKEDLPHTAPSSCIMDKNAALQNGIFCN

inhibition, active:
CC[C@H]1CN2CCc3cc(OC)c(OC)cc3[C@@H]2C[C@@H]1C[C@H]1NCCc2cc(OC)c(OC)cc21 109%, CCOC(=O)C1=C(C)N=C2c3ccccc3C(=O)C2C1c1ccc(Br)cc1 (stereo not given) 77.8%

inhibition, inactive:
CC(C)Oc1ccccc1C(=O)NC(CO)C(=O)O (stereo not given) -23.6%, Nc1c(C(=O)c2cccs2)sc2nsc(SCCN3CCCCC3)c12 18.8%, CCN1/C(=C\c2ccc3ccccc3[n+]2CC)Sc2cc(C)ccc21 10.8%, O=C(N/N=C/c1coc2ccccc2c1=O)c1cc2ccccc2o1 -18.6%, CC(=O)c1c(C)[nH]c(C(=O)COC(=O)c2cccc(S(=O)(=O)N(C)c3ccccc3)c2)c1C 10.9%, Cc1ccc(NC(=O)CN(C)CC(=O)Nc2cccc(F)c2)cc1[N+](=O)[O-] 12.6%, S=C(NCCc1ccccc1)NCC1CCCO1 (stereo not given) -4.63%, CSc1ccc(CN(C)CC(=O)NCc2ccc(F)cc2)cc1 -9.96%
